Source: PubChem BioAssay AID743398 (Broad Institute, 2014)
About 3,600 (1.2%) of roughly 300,000 compounds were called active. No stated cut-off is given here; in the data, active means activation above about 30% (passing the limit was not always enough); inconclusive means no clear call, values can overlap the other calls. For the sample, actives were picked, then their nearest neighbours and some compounds at random.

Test: Wnt/beta-catenin pathway activators, primary screen, cell-based, plate reader, single point (AID 743398);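 further: 0% = neutral control wells and 100% = positive control wells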
Settings: Wnt/beta-catenin reporter cell assay, activator, at 9.35 µM, active compounds read high

| Compound | activation |
| --- | --- |
| O=C(NC1CCCC1)c1cc(-c2ccccc2)on1 | 46.9% (active) |
| CCOC(=O)/C=C/c1ccccc1O | -1.18% (inactive) |
| COC(=O)[C@]12C[C@H](CC(=O)NCc3ccccc3)C(=O)N(CCC3=CCCCC3)C1=C[C@H](C(C)(C)C)O[C@@H]2C | -7.29% (inactive) |
| COC(=O)Cc1[nH]n(-c2nc3ccccc3s2)c(=O)c1C(C)=Nc1ccc(OC)cc1 | -8.84% (inactive) |
| Cc1cc(C)cc(NC(=O)N(C)Cc2ccccc2)c1 | 46% (active) |
| O=C1/C(=C/c2cccs2)CCc2ccccc21 | 24.6% (inactive) |
| CC(C)CC1C(=O)N(Cc2cn(CC3CCCCC3)nn2)CCS(=O)(=O)N1Cc1ccc(-c2ccc(Cl)cc2)cc1 (stereo not given) | -6.32% (inactive) |
| CCNC(=O)C1(C)CCCN1C(=O)c1ccc(N(C)C)cc1 (stereo not given) | -4.12% (inactive) |
| Cc1ccc(C(=O)CSc2nnc(Cn3nnc4ccccc43)n2C)cc1 | -0.352% (inactive) |
| Cc1ccc(Sc2cc(C(=O)c3ccccc3C(=O)O)ccc2[N+](=O)[O-])cc1 | 0.926% (inactive) |
| CCOC(=O)C=Cc1ccc(C(=O)OCC)[nH]1 | -4.57% (inactive) |
| Cc1cc(N2CCN(C(=O)OC(C)(C)C)C[C@H]2C)ccc1N1CCN(Cc2ccccc2)[C@H](C)C1 | -18.5% (inactive) |
| Cc1cccc(C)c1NC(=O)CNC(=O)c1ccc2c(c1)OCCO2 | 13.2% (inactive) |
| C#CCN(C[C@@H]1[C@@H](OC(=O)NC2CC2)[C@@H](OC(=O)NC2CC2)Cn2c(=O)ccc(=O)n21)S(=O)(=O)c1ccc(C)cc1 | -2.83% (inactive) |
| CNS(=O)(=O)c1ccc(NC(=O)Nc2ccc3c(c2)OCO3)cc1 | 26.8% (inactive) |
| CCOC(=O)N1CCN(C(=O)C[C@H]2C[C@@]3(C(=O)OC)C(=C[C@H](C4CCCC4)O[C@@H]3C)N(Cc3ccccc3)C2=O)CC1 | -4.54% (inactive) |
| CC(=O)Nc1cnc(-c2ccc(O)cc2C)cn1 | -0.836% (inactive) |
| O=C(Cc1nc2ccccc2[nH]c1=O)c1ccc(Cl)cc1 | 52.5% (active) |
| Nc1ncnc2c1ncn2C1OC(CO)CC1O (stereo not given) | 0.661% (inactive) |
| O=C(NCCCN1CCOCC1)c1cc(-c2ccccc2F)no1 | 3.67% (inactive) |
| O=C(O)c1cc(S(=O)(=O)N(Cc2ccccc2)c2ccccc2)ccc1Cl | 1.67% (inactive) |
| CCC(C)N(C(=O)CSc1ncnc2c1cnn2-c1ccccc1)C1CCS(=O)(=O)C1 (stereo not given) | 0.0855% (inactive) |
| O=C(NCc1ccc(F)cc1)c1cc(C2CCCCN2C(=O)c2ccccn2)on1 (stereo not given) | -0.749% (inactive) |

| Compound | activation |
| --- | --- |
| COC(=O)C1=C(C)N(Cc2ccccc2C(F)(F)F)C(=NCc2ccc(C(F)(F)F)cc2)NC1c1ccc(F)cc1 (stereo not given) | -3.9% (inactive) |
| CCOC(=O)c1cccc(NC(=O)c2ccc(F)cc2F)c1 | 46.1% (active) |
| Cc1ccc(NC(=O)Nc2nnc(-c3ccncc3)s2)cc1 | 0.919% (inactive) |
| COCOc1cccc(CN2CCC(C)(Oc3ccc(SC)cc3)C2)c1 (stereo not given) | 0.071% (inactive) |
| COc1cc(/C=C2/C(=O)ON=C2C)ccc1OCc1cccc(F)c1 | 13.4% (inactive) |
| Cn1c(=NC(=O)c2cnccn2)sc2ccccc21 | 40.5% (active) |
| CN(Cc1ccccc1)C(=O)CSc1nc2ccccc2[nH]1 | 12.8% (inactive) |
| CC12CCC(=O)C=C1CCC1C2C(O)CC2(C)C1CCC2(O)C(O)CO (stereo not given) | 3.61% (inactive) |
| Cc1ccc(Nc2ncnc3c2cnn3C)c(C)c1 | 0.858% (inactive) |
| O=C(CC(CC(=O)c1ccccc1)c1ccco1)c1ccccc1 | 0.593% (inactive) |
| CCc1ccccc1NC(=O)CSc1nnc(-c2ccncc2)o1 | 0.131% (inactive) |
| COc1ccc(OC)c(NC(=O)C2CCCN2S(=O)(=O)c2ccc3c(c2)CC(C)N3C(C)=O)c1 (stereo not given) | -5.88% (inactive) |
| CCC(=O)N1Cc2cc(C(=O)NCc3cccc(F)c3)nc(-c3cccc(C4=CCCC4)c3)c2[C@H]1CCO | -0.49% (inactive) |
| CCOc1cc(/C=C2/C(=N)N3OC(C)=CC3=NC2=O)ccc1OC | 39.2% (active) |
| Nc1ncnc2c1ncn2[C@@H]1O[C@H](C(=O)N[C@@H](CCc2ccccc2)C(=O)N2CCCN(Cc3cccs3)CC2)[C@@H](O)[C@H]1O | 2.88% (inactive) |
| Cc1ccc2nc(N3C(=O)C(O)=C(C(=O)c4ccco4)C3c3cccc(O)c3)sc2c1 (stereo not given) | 8.29% (inactive) |
| COc1ccc(-c2ccccc2C2Cc3nnccc3CN2C(=O)Nc2ccccc2)cc1 (stereo not given) | -2.13% (inactive) |
| COc1ccc(OCCCn2cccc2/C=C2/C(=N)N3OC(C)=CC3=NC2=O)cc1 | 21% (inactive) |
| CC(C)NC(=O)N1Cc2cc(C(=O)NCC(F)(F)F)nc(-c3cccc(-c4cc5ccccc5o4)c3)c2[C@@H]1CCO | -2.74% (inactive) |
| C=CCOc1cccc(C2C(C(=O)c3ccc(C)o3)=C(O)C(=O)N2CCN2CCOCC2)c1 (stereo not given) | -3.18% (inactive) |
| CCC(=O)Nc1ccc2nn(-c3ccc(F)cc3)nc2c1 | 51% (active) |
| Cc1ccc(C(=O)Nc2nc3ccc(Cl)cc3s2)o1 | 36.2% (active) |
| CCOC(=O)C1(C)CCCN(C(=O)c2cccc(Cl)c2)C1 (stereo not given) | -1.09% (inactive) |

| Compound | activation |
| --- | --- |
| Cc1cccc(-c2cnc(C(O)c3ccc4ccccc4c3)[nH]2)c1 (stereo not given) | -0.607% (inactive) |
| COC(=O)C1=C(C)N(Cc2ccccc2C(F)(F)F)C(=NCC2CC2)NC1c1cccc(Cl)c1 (stereo not given) | -1.87% (inactive) |
| Cn1c(-c2ccc(C(F)(F)F)cc2)cc2onc(-c3ccccc3)c2c1=O | 23.3% (inactive) |
| Cc1nc2cc(NC(=O)CSc3nc4c(C)cccc4cc3C#N)ccc2s1 | -2.44% (inactive) |
| CC(C)(C)C1CCC(=O)N2CCC[C@]2(c2ccccc2)C1 (stereo not given in full) | -2.76% (inactive) |
| N#CCCN(C(=S)Nc1ccc(Cl)c(Cl)c1)C1CCCCC1 | -1.58% (inactive) |
| Cc1ccn(CCC(=O)N2c3ccccc3CC2C)n1 (stereo not given) | -0.727% (inactive) |
| COCc1cc(=O)n2[nH]c(C)c(-c3ccccc3)c2n1 | 47.6% (active) |
| CCOc1ccc(Cl)cc1-c1cc(C(=O)NCc2cccs2)[nH]n1 | -2.6% (inactive) |
| COc1ccc(OCc2cc(C(=O)NCC3(C)COC3)no2)c(Cl)c1 | 7.69% (inactive) |
| COc1ccc(C2C(C#N)=C(N)N(c3ncn[nH]3)C3=C2C(=O)CCC3)cc1 (stereo not given) | 43.2% (active) |
| Cc1ccc(S(=O)(=O)NCCC(=O)Nc2cccc(S(N)(=O)=O)c2)cc1C | -1.96% (inactive) |
| O=C(Nc1ncccc1O)c1ccc(C(=O)c2ccccc2)cc1 | 21.2% (inactive) |
| Cc1ccc(-c2nc(-c3ccncc3)no2)c(C)c1 | 0.571% (inactive) |
| O=C(Cn1c(=S)nc2ccccn21)N1CCc2ccccc2C1 | 17.7% (inactive) |
| COC(=O)[C@]1(Cc2ccccc2)NC=C(C(=O)c2ccccc2)[C@@H]1c1cccc(OC)c1 | 2.93% (inactive) |
| O=C(CSc1nc2ccccc2o1)N1c2ccccc2Sc2ccc(Cl)cc21 | -2.83% (inactive) |
| CC(C)[C@@H](C)/C=C/[C@@H](C)[C@H]1CC[C@@H]2[C@]1(C)CCC1[C@]23C=C[C@]2(C[C@@H](O)CC[C@]12C)N(c1ccc([N+](=O)[O-])cn1)O3 (stereo not given in full) | -14.5% (inactive) |
| CCc1ccccc1NC(=O)CSc1nnc(CCNC(=O)OC(C)(C)C)o1 | -2.11% (inactive) |
| COc1cccc(CNC(=O)[C@H]2CCCN2C(=O)[C@H]2CCCN2C(=O)c2cc(F)cc(F)c2)c1 | -1.85% (inactive) |
| O=C(O)c1ccc2c(c1)C(=O)N(c1ccc(/C=C/C(=O)c3ccccc3)cc1)C2=O | 31.9% (active) |
| CN(C)C(=O)c1cccc(-c2cnc3sc(NCc4ccc5c(c4)OCO5)nn23)c1 | -6.39% (inactive) |
| Cc1cccc(NC(=O)Nc2ccc3c(c2)OCO3)n1 | 44.4% (active) |

| Compound | activation |
| --- | --- |
| CCOC(=O)N1CCN(C(=O)C[C@@H]2C[C@@]3(C(=O)OC)CCCCC=C3N(CCC3=CCCCC3)C2=O)CC1 | -3.76% (inactive) |
| Cc1nonc1NC(=O)CSc1nc2ccccc2cc1C#N | 24.4% (inactive) |
| CCc1nc2c(OCc3ccc(Cl)cc3Cl)cccn2c1N(C)C(=O)C(C)C | -1.94% (inactive) |
| CCOC(=O)c1cn[nH]c1NC(=S)Nc1ccccc1 | 48.2% (active) |
| CCCn1c(N)c(C(=O)CSc2nnc(-c3cccnc3)n2-c2ccc(C)cc2C)c(=O)[nH]c1=O | -2.6% (inactive) |
| O=C(c1ccc(N2CCOCC2)c([N+](=O)[O-])c1)N1CCN(S(=O)(=O)c2cccs2)CC1 | 42% (active) |
| CCN(CC)C(=O)c1sc2nc(-c3ccccc3)ccc2c1N | 10.1% (inactive) |
| COc1cccc(C(O)c2ncc(-c3ccc4ccccc4c3)[nH]2)c1 (stereo not given) | 0.0285% (inactive) |
| COCc1cc(N2CCN(C(=O)OC(C)(C)C)C[C@@H]2C)ccc1N1CCN(Cc2ccccc2)[C@H](C)C1 | -6.08% (inactive) |
| COc1ccc(-c2csc(Nc3cccc(C)n3)n2)cc1OC | 50% (active) |
| O=C(/C=C/c1cnc2ccccc2n1)NC1CCCCCC1 | 49.2% (active) |
| COc1ccc(CN2CCC(C)(Oc3cccc(F)c3)C2)c2ccccc12 (stereo not given) | -4.58% (inactive) |
| NC(=O)c1ncn([C@@H]2O[C@H](C(=O)O)[C@@H](O)[C@H]2O)n1 | 3.51% (inactive) |
| COc1ccc(-c2[nH]ncc2CN(C)Cc2cccnc2)c(F)c1 | 8.31% (inactive) |
| O=C(COC(=O)c1ccccc1)c1ccc2c(c1)OCCO2 | -3.49% (inactive) |
| COCCCn1c(C(=O)NC2CCCCC2)cc2c(=O)n3cccc(C)c3nc21 | -1.3% (inactive) |
| COCC1CCCCN1C(=O)c1cc(COc2ccc(C)c(C)c2)on1 (stereo not given) | 28.7% (inactive) |
| Cc1ccc(S(=O)(=O)N2CCN(C(=O)COC(=O)c3c(C)cc(C)cc3C)CC2)c(C)c1 | -2.2% (inactive) |
| COC(=O)Cc1nnn2c1[C@H](C)[C@@H](OC)c1cc(Br)ccc1-2 | 2.78% (inactive) |
| CCOc1ccccc1C(=O)N1CCC[C@@H]1C(=O)N1CCC[C@H]1C(=O)NCc1ccccc1 | 1.73% (inactive) |
| O=C(CNC(=O)c1ccccc1F)c1ccc(Br)cc1 | 39% (active) |
